# Screening data from PubChem.
# Shown are actives, neighbours in structure and some others; about 2.8% of the full set was active somewhere.
# POLB inh: DNA polymerase beta (human) inhibition; P06746; Pol beta primer extension/strand displacement, fluorescence kinetic; Potency, µM (highest dose often 114 µM), without a hit: top-dose activity change, negative = inhibition, usual class: inhibitors; actives 1.3% (n = 340,000); further: potency means the concentration at half of the fitted maximal effect; on the % scale 0 is the no-effect control and ±100 the full control effect
#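 Human Pol beta at 10 nM; strand-displacement substrate 50 nM final. Compound exposure 15 min at room temperature before start, reaction 10 min at room temperature.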
# Pol kappa inh: blocks human DNA polymerase kappa activity. purified Pol kappa, fluorescent DNA synthesis assay, 10 min. actives 0.53% (n = 400,000). Potency, µM (titrated, usually from 107 µM), inactives show at the highest dose activity, negative = inhibition, most hits filed as inhibitors. Q9UBT6; further: potency means the concentration at half of the fitted maximal effect; on the % scale 0 is the no-effect control and ±100 the full control effect
#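 First, compounds were pin-transferred onto 10 nM Pol kappa. After 15 min at room temperature, substrate was added to 50 nM final. Fluorescence was then measured kinetically at 0 and 10 min.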
# POLH inh: inhibitors of human DNA polymerase eta. Q9Y253. recombinant Pol eta, fluorescent DNA replication assay. Potency, µM (titrated, usually from 114 µM), inactives show at the highest dose activity change, negative = inhibition, most hits filed as inhibitors. actives 1.2% (n = 390,000); further: potency means the concentration at half of the fitted maximal effect; on the % scale 0 is the no-effect control and ±100 the full control effect
#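 Pol eta (10 nM) was preincubated with compounds for 15 min at room temperature, after which fluorescent replication substrate (50 nM final) was added to start the reaction. Fluorescence was read kinetically at 0 and 10 min.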
# POLI inh: DNA polymerase iota (human) inhibition; Q9UNA4; Pol iota fluorescent replication assay, 10 min; Potency, µM (titrated, usually from 115 µM), inactives show at the top dose activity, negative = inhibition, actives largely listed as inhibitors; actives 1% (n = 390,000); AID 588590; further: potency means the concentration at half of the fitted maximal effect
#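 Fluorescent replication assay read twice, at 0 min and 10 min after adding 50 nM (final) substrate. Enzyme (10 nM) and compounds were first incubated 15 min at room temperature; enzyme-free buffer wells were negative controls.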
# WRN helicase inh: WRN helicase (human) inhibition; actives 0.46% (n = 360,000); Potency, µM (titrated, usually from 114 µM), for inactives: top-dose activity change, negative = inhibition, actives largely listed as inhibitors; AID 651768; Q14191; WRN helicase unwinding, fluorescent forked duplex, kinetic; further: potency means the concentration at half of the fitted maximal effect; on the % scale 0 is the no-effect control and ±100 the full control effect; nearly all actives have a fitted effect of over 55% in size
# Target sequence (Q14191 whole entry, looked up): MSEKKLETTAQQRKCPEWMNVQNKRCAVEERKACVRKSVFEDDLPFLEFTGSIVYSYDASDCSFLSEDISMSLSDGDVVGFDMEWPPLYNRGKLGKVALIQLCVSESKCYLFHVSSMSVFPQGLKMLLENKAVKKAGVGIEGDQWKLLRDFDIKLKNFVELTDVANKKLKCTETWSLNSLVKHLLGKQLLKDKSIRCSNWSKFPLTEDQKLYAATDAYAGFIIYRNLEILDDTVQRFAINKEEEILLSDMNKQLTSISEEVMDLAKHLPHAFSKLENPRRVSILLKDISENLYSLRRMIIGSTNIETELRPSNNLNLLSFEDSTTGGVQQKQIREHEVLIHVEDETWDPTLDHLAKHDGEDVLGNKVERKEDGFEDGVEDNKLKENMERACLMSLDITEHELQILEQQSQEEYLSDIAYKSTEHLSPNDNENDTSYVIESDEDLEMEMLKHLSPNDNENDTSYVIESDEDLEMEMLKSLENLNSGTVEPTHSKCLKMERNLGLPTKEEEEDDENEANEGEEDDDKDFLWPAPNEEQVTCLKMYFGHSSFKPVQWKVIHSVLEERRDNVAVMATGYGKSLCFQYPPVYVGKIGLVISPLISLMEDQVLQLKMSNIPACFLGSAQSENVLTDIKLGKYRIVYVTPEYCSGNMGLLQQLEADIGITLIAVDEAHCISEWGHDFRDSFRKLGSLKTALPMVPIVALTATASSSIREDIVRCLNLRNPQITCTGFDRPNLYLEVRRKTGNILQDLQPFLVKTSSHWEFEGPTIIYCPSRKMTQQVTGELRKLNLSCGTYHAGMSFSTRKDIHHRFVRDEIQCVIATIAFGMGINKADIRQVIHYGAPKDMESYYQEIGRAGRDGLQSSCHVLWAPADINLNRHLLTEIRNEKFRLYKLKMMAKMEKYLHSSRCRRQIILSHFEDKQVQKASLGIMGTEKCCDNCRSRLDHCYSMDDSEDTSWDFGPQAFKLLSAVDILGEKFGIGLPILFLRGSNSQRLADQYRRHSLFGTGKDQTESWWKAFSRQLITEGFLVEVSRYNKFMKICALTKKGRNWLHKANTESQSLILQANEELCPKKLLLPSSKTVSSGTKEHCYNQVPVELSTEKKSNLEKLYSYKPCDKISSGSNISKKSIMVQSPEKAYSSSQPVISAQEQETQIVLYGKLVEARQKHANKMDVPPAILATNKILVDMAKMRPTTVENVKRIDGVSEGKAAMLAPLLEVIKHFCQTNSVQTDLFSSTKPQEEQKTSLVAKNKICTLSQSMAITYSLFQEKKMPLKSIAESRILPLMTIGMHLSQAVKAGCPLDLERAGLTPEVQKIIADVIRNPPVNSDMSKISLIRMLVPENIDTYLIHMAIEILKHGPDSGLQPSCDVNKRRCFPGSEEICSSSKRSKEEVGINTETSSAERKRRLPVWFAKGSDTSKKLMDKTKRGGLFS
#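 Kinetic fluorescence helicase assay: unwinding of a quenched forked DNA duplex (100 nM final) with 2 mM ATP final raises red fluorescence (525/598 nm). Compounds sat 15 min at room temperature with 20 nM WRN beforehand.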
# PI5P4Ka inh: inhibitors of human PI5P4K alpha; P48426; PI5P4Kalpha enzyme, ADP-Glo luminescence, 60 min; stronger effect = lower value; max response, %; actives 1.2% (n = 330,000); AID 652105; active means max response of -50% or lower; inconclusive means between -30% and -50%; inactive means -30% or higher; further: value at the top dose of about 77 µM; on the % scale 0 is the no-effect control and ±100 the full control effect
#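 ADP-Glo luminescence end-point after a 60 min room-temperature kinase reaction. PI5P4Kalpha and substrate in HEPES pH 7.4 buffer with EGTA, 0.1% CHAPS and 5% DMSO; ATP at 5 microM final.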
# ADP-Glo counter: ADP-Glo luciferase interference, PI5P4K counter-screen; shares compounds with PI5P4Ka inh; ADP-Glo detection counter-screen, luciferase luminescence, no enzyme; Potency, µM (series often up to 76.9 µM), for the others: top-dose activity change, negative = inhibition, actives largely listed as inhibitors; 1,100 tested, under 10 active
# Active calls of the source: *; i = inactive; ? = inconclusive; · = no result shown; [ ] = remark or other dose. Unless noted, the call rests on the fitted dose curve; in most records, active means well fitted curve in the direction sought with a large enough effect; inconclusive means small, poorly fitted or top-dose-only effect, or another doubt; inactive means no such curve, though single readings can be large; an effect the other way counts as inactive or inconclusive.
SMILES,POLB inh,Pol kappa inh,POLH inh,POLI inh,WRN helicase inh,PI5P4Ka inh,ADP-Glo counter
NC(=NCCc1ccccc1)NS(=O)(=O)c1ccccc1,8%,-2%,-19%,1%,7%,5,·
CCOc1ccc(NC(=O)N2CCC(n3nnc4ccccc43)CC2)cc1,29%,?,?,?,-4%,-51*,2%
CCCCOc1ccc(S(=O)(=O)N2CCN(c3ccccc3OCC)CC2)cc1,5%,5%,-19%,11%,·,·,·
COCc1ccc2oc(C(=O)O)cc2c1,19%,-7%,-17%,-16%,?,-68*,0%
Cc1ccccc1NC(=O)Cc1nc(COC(=O)c2ccc(NC(N)=O)cc2)cs1,·,-10%,?,36%,-6%,-56*,-3%
CC1(OC(=O)CCc2ccccc2)C(=O)C=C2C=C(c3ccc(C#N)cc3)N(Cc3ccco3)C=C2C1=O (stereo not drawn),-5%,-27%,?,?,-3%,-53*,3%
CCOC(=O)C1CCC(CN(Cc2ccc(Cl)cc2)S(=O)(=O)c2ccc(F)c(C(=O)Nc3cccc(F)c3)c2)CC1 (stereo not drawn),1%,8%[60.1 µM],-11%,21%,·,·,·
COc1ccc(OC(C)C(=O)Nc2cccc(OC)c2)cc1 (stereo not drawn),-13%,10%,-9%,-6%,-12%,1,·
Cc1ccccc1CCNC(=O)c1ccc2c(c1)nc1n2CCC(C)C1 (stereo not drawn),19%,-2%[60.1 µM],14%,-4%,·,·,·
O=C1COc2ccc(C(=O)COc3ccc(Cl)cc3Br)cc2N1,·,-4%,-19%,1%,-1%,-9,·
COC(=O)CCC(=O)OC1(C)C(=O)C2=CN(CC3CC3)C(c3ccc(OC)cc3)=CC2=C(Br)C1=O (stereo not drawn),-3%,1%,79µM*,?,-8%[57.1 µM],-53*,-6%
COCc1cc(N2CCCCC2)nc(-c2ccccc2)n1,11%,-10%,-8%,50%,?,-74*,-4%
CC(C)c1ccc(NC2CCCN(C(=O)CC3CCCC3)C2)cc1 (stereo not drawn),4%,-5%,-25%,-23%,-3%,18,·
Cc1cccc(-n2nc3c(c2NC(=O)c2ccco2)CS(=O)C3)c1C (stereo not drawn),0%,4%,-17%,81%,-19%,2,·
NC(=O)c1c(NC(=O)CN2CCN(S(=O)(=O)c3ccccc3)CC2)sc2c1CCC2,·,?,?,13µM*,?,-65*,0%
Cn1nnnc1SCc1nc2scc(-c3ccc(Cl)cc3)c2c(=O)[nH]1,?,-18%,?,?,-2%[11.6 µM],-68*,-1%
Cc1cccc(OCC(=O)Nc2cccc(C(=O)Nc3ccccc3C(=O)O)c2)c1,0%,-20%,-2%,-2%,-28%,-52*,5%
COc1ccc(C(=O)N2CCCC2(C)C(=O)O)cc1C(F)(F)F (stereo not drawn),·,·,·,·,5%,-87*,1%
O=C(NCCc1nc2ccccc2n1CCCOc1ccccc1Cl)C1CCCCC1,·,2%,·,34%,·,·,·
COCCNC(=O)c1ccccc1NC(=O)Nc1ccccc1,10%,-1%,-17%,47%,-8%,4,·
CCN(CC)c1ccc(N2C(=O)/C(=C/c3cccs3)SC2=S)cc1,104%,-3%,0%,10%,-4%,5,·
COC(=O)c1ccc(COC(=O)CCc2nc(-c3ccccc3)c(-c3ccccc3)o2)cc1,-2%,3%,-17%,-4%[58.9 µM],-5%,·,·
COCCCNC(=O)c1ccc2c(=O)n(CC3CCCO3)c(=S)[nH]c2c1 (stereo not drawn),-1%,-25%,-2%,i,2%,-3,-7%
COc1ccc(CN2CCC(=O)N([C@H](CO)CC(C)C)CC2)cc1OC,10%,16%,-3%,7%,-7%,-59*,-7%
O=S(=O)(Nc1ccc(-c2nc3cccnc3s2)cc1)c1ccc(Cl)s1,-25%,-6%,?,2%,0%,-62*,-5%
SMILES,POLB inh,Pol kappa inh,POLH inh,POLI inh,WRN helicase inh,PI5P4Ka inh,ADP-Glo counter
O=C(CSc1nnc(-c2ccc(OC(F)F)cc2)o1)NC(=O)NCc1ccco1,45µM*,-29%,?,79µM*,-11%[11.6 µM],-54*,-3%
COc1ccc(N=C2NC(=O)/C(=C/C=C/c3ccccc3)S2)cc1,37%,-5%,-16%,142%,-11%,-1,·
CCOC(=O)c1cnc2cc(C)ccn2c1=O,9%,-16%,-18%,?,8%,-20,-3%
CC(=O)c1cccc(NC(=O)c2cc(-c3ccco3)nc3ccccc23)c1,?,-30%,3%,?,-22%,-51*,4%
CCNC(=O)c1ccccc1SCC(=O)Nc1ccc(F)cc1,3%,0%,-3%,79%,-22%,-68*,2%
O=C(COC(=O)c1ccc(NS(=O)(=O)c2cccs2)cc1O)Nc1nc2ccccc2s1,?,-5%,-19%,1%,-16%,-69*,5%
CCc1ccc(NC(=O)Cn2c(=O)c(-c3ccccc3NC(C)=O)nc3ccccc32)cc1,?,-9%,-18%,-1%,·,·,·
COc1ccc(CNC(=O)C2CCN(c3nnc(-n4cccc4CNc4ccc(C)cc4)s3)CC2)c(OC)c1,-5%,-13%,·,0%,·,·,·
NC(=O)c1ccsc1NC(=O)COC(=O)c1ccccc1F,·,-3%,-7%,79µM*,6%,-54*,-10%
OCCN1CN=C(Nc2nc3ccccc3o2)NC1,20%,-4%,-14%,-3%,-9%,4,·
Cc1ccc(CNC(=O)C2CCN(S(=O)(=O)c3c(C)noc3/C=C/c3ccccc3F)CC2)o1,-3%,5%[60.1 µM],-19%,?,·,·,·
CC1=CC(c2ccc(Cl)cc2)n2nc(NS(=O)(=O)c3ccc(C)cc3)nc2N1 (stereo not drawn),0%,0%,6%,?,-8%,·,·
CN1OC[C@@H]2CN3C(=O)N(c4cccc5ccccc45)c4ccccc4[C@@H]3C[C@@H]21,·,·,·,·,-1%,-53*,1%
CC(C)OC(=O)c1c(NS(=O)(=O)c2ccccc2)sc2c1CCCC2,-28%,-17%,-5%,-3%,?,-63*,-1%
CC(C)NC(=O)Cn1nc(N2CCN(c3ccccc3)CC2)ccc1=O,13%,-3%,4%,5%,·,·,·
Cc1cc(NC(=O)CSc2sc3c(O)cc(=O)[nH]c3c2C#N)ccc1Br,?,?,28µM*,56µM*,-7%[11.6 µM],-104*,5%
CCOC(=O)Cc1cc(=O)n2[nH]c(-c3ccccc3)c(-c3ccccc3)c2n1,14µM*,79µM*,79µM*,?,?,-50*,3%
CCOC(=O)C1=C(C)N=c2s/c(=C\c3ccc(O)c([N+](=O)[O-])c3)c(=O)n2C1c1ccccc1OC (stereo not drawn),1%,-23%,8%,?,-14%,?,·
COc1ccccc1CNc1nc(NCc2cccc(OC)c2OC)c2sccc2n1,·,·,·,·,-5%,·,3%
